From PubChem BioAssay (NCATS)
Results filed as inconclusive are left out. Entries that show only a call come without a potency. The source made the active and inactive calls. The call rests on the fitted dose curve; in most records, active means well fitted inhibition curve with a large enough effect; inconclusive means small, poorly fitted or top-dose-only effect; inactive means no such curve, though single readings can be large or run the other way.

System: Zika virus NS2B-NS3 protease (unlinked complex)
Experiment: Primary screen GU Rhodamine qHTS for Zika virus inhibitors: Unlinked NS2B-NS3 protease assay (AID 1347159); further: nearly all actives have a fitted effect of over 60% in size
Settings: Recombinant ZIKV NS2B-NS3 protease, Rhodamine110 substrate fluorescence; series mostly up to 107 µM
Method in brief: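 Noncovalent NS2B hydrophilic domain/NS3 protease complex (25 nM final) in 10 mM Tris-HCl pH 8.0, 0.01% Tween 20, preincubated 15 min with compounds (up to 114 microM), then 1.5 microM Rhodamine110 substrate. Fluorescence change over 15 min fitted to 4-parameter Hill.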
Potency means the concentration at half of the fitted maximal effect.

| SMILES | Potency |
| --- | --- |
| COC(=O)C1=COC(O[C@@H]2O[C@H](CO)[C@@H](O)[C@H](O)[C@H]2O)C2C(C)C(=O)CC12 (some centres undefined) | inactive |
| Cc1ccc(-c2c(-c3nn(C)c4ncnc(N5CC[C@H](N6CCCCC6)C5)c34)cnn2C)cc1 | inactive |
| CC1(C)CC=C(C#Cc2ccccc2)c2cc(/C=C/c3ccc(C(=O)O)cc3)ccc21 | 6.31 µM (active) |
| COc1cc(C[C@@]2(O)CO[C@@H](c3ccc(O[C@@H]4O[C@H](CO)[C@@H](O)[C@H](O)[C@H]4O)c(OC)c3)[C@H]2CO)ccc1O | inactive |
| C=C(C)[C@@]1(O)C[C@@]2(C)C(=CC1=O)CC[C@@H](O)[C@@H]2C | inactive |
| Cc1cc(Cn2cnc3c2CC(C(=O)O)N(C(=O)C(c2ccccc2)c2ccccc2)C3)ccc1N(C)C (centres undefined) | inactive |
| CC(=O)O[C@@H]1C[C@@H](C)[C@](O)(CCC2=CC(=O)OC2)[C@@]2(C)CCCC(C)(C)C12 (some centres undefined) | inactive |
| C[C@@H]1O[C@@H](O[C@H]2[C@@H]3C=CO[C@@H](O[C@@H]4O[C@H](CO)[C@@H](O)[C@H](O)[C@H]4O)[C@@H]3[C@@]3(CO)O[C@@H]23)[C@H](O)[C@H](O)[C@H]1OC(=O)/C=C/c1ccc(O)cc1 | inactive |
| C/C(CO)=C1/CCC23COC(C2)C(O)(C(=O)O)CCC13 (centres undefined) | inactive |
| CNc1nc(C)nc(N[C@H]2CCC[C@@H](C(=O)NCc3ccc(C#N)cc3C(F)(F)F)C2)n1 | inactive |
| O=C(/C=C/c1ccc(O)cc1)O[C@H]1[C@H](OC2CCCCC2O)O[C@H](CO)[C@@H](O)[C@@H]1O (some centres undefined) | inactive |
| CC1(C)CC[C@]2(C(=O)O[C@@H]3O[C@H](CO)[C@@H](O)[C@H](O)[C@H]3O)CC[C@]3(C)C(=CCC4[C@@]5(C)C[C@H](O)[C@H](O[C@@H]6OC[C@@H](O)[C@H](O)[C@H]6O)[C@@](C)(CO)C5CC[C@]43C)C2C1 (some centres undefined) | inactive |
| O=C(/C=C/c1ccc(O)cc1)OCC1OC(O)C(OC2OC(CO)C(O)C(O)C2O)C(O)C1O (centres undefined) | inactive |
| CC1(C(=O)O)CCCC2(C)C3CCC4CC3(CCC12)CC4(O)CO (centres undefined) | inactive |
| C[C@@H]1C(=O)O[C@H]2[C@H]1CC[C@@]1(C)C(=O)C=C[C@@](C)(O)[C@H]21 | inactive |
| C=CC(C)(CC/C=C(\C)C(=O)OC)OC1OC(COC(=O)CC(C)(O)CC(=O)O)C(O)C(O)C1O (centres undefined) | inactive |
| COc1cc(O)cc(C)c1C(=O)OC1C(CO)OC(n2ccc(=O)[nH]c2=O)C1OC(C)=O (centres undefined) | inactive |
| COc1ccc(C(=O)NCc2cc(C(C)C)no2)cc1OC1CCN(C)CC1 | inactive |
| CC1=CCC2C(C)(C)CCCC2(C)C1CC12OC1C(O)C(CO)=CC2O (centres undefined) | inactive |
| COC(=O)/C=C/c1ccc(O[C@@H]2O[C@H](CO)[C@@H](O)[C@H](O)[C@H]2O)cc1 | inactive |
| C=C(COC(=O)C(C)C)C1Oc2cc(C(C)=O)ccc2C1OC(=O)C(C)C (centres undefined) | inactive |
| Cc1nc(-c2cccnc2)sc1C(=O)Nc1ccccc1-c1cn2c(CN3CCOCC3)csc2n1 | inactive |
| COc1cc(/C=C/C(=O)O)ccc1O[C@@H]1O[C@H](CO)[C@@H](O)[C@H](O)[C@H]1O[C@@H]1OC[C@](O)(CO)[C@H]1O | inactive |
| COc1cc(O)c2c(c1Cl)CC(C)OC2=O (centres undefined) | inactive |
| CCCO[C@@H]1O[C@H](CO)[C@@H](O)[C@H](O)[C@H]1O[C@@H]1OC[C@@H](O)[C@H](O)[C@H]1O | inactive |
| C=C(CCO)C(=O)OCC1OCC(OC(=O)C(=C)CCO[C@@H]2O[C@H](CO)[C@@H](O)[C@H](O)[C@H]2O)C(O)C1O (some centres undefined) | inactive |
| NC(=O)NCCCC(NC(=O)Cc1ccccc1)C(=O)O (centres undefined) | inactive |
| CC1=C2CC(=O)C(C)CC/C=C(\C)CC2(O)OC1=O (centres undefined) | inactive |
| C=C1CC[C@@]2(OC1)O[C@H]1CC3C4CC=C5C[C@@H](O[C@@H]6O[C@@H](C)[C@H](O)[C@@H](O)[C@H]6O)C[C@@H](O[C@@H]6O[C@H](C)[C@H](O)[C@H](O)[C@H]6O[C@@H]6O[C@@H](C)[C@H](O)[C@@H](O)[C@H]6O)[C@]5(C)C4CC[C@]3(C)[C@H]1[C@@H]2C (some centres undefined) | inactive |
| C/C=C/C=C/C=C/C(=O)OC1C=C2C(O)OC(=O)[C@]2(O)[C@@]2(C)CCCC(C)(C)[C@H]12 (some centres undefined) | 6.31 µM (active) |

System: Zika virus NS2B-NS3 protease (linked construct)
Experiment: Primary screen NINDS Rhodamine qHTS for Zika virus inhibitors (AID 1347160); further: nearly all actives have a fitted effect of over 55% in size
Settings: purified NS2B-NS3 protease, Rhodamine110 substrate fluorescence; series mostly up to 33.1 µM
Method in brief: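 Purified NS2B-NS3 protease with the NS2B hydrophilic domain joined by a flexible linker (25 nM) in 10 mM Tris-HCl pH 8.0, 0.01% Tween 20, preincubated 15 min at RT with compound; Rhodamine110 peptide substrate 1.5 µM; fluorescence change over 15 min; 4-parameter Hill fit.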

| SMILES | Potency |
| --- | --- |
| OC[C@@]1(O)CO[C@H](OC[C@H]2O[C@@H](OC(CCCCc3ccc(O)cc3)CCc3ccc(O)cc3)[C@H](O)[C@@H](O)[C@@H]2O)[C@@H]1O (some centres undefined) | inactive |
| CC12CC34CC(O)C5C(CO)(CO)CC(=O)CC5(C)C3CC1C2C4 (centres undefined) | inactive |
| NCCCCN(Cc1nc2ccccc2[nH]1)[C@H]1CCCc2cccnc21 | inactive |
| CC1(C)CC[C@]2(C(=O)O)CC[C@]3(C)C(=CCC4[C@@]5(C)C[C@@H](O)[C@H](O)[C@](C)(CO)C5CC[C@]43C)[C@@H]2[C@@H]1O (some centres undefined) | inactive |
| CC1C2=CC(=O)OC2(O)CC2C1C(OC(=O)c1ccccc1)C(OC(=O)c1ccccc1)C1(O)C2(C)CCC(O)C1(C)C(=O)O (centres undefined) | inactive |
| C/C=C(/C)C(=O)O[C@H]1C[C@]2(C)O[C@@H]2[C@@H](OC(C)=O)[C@@]2(C)CC[C@@](O)(C(C)C)[C@H]12 | inactive |
| O=C(O)Cc1cn([C@@H]2OC[C@@H](O[C@@H]3O[C@H](CO)[C@@H](O)[C@H](O)[C@H]3O)[C@H](O)[C@H]2O[C@@H]2O[C@H](CO)[C@@H](O)[C@H](O)[C@H]2O)c2ccccc12 | inactive |
| COC(=O)[C@@H](NC(=O)[C@H](CC(C)C)NC(=O)N(Cc1ccccc1)C[C@@H](O)[C@H](Cc1ccccc1)NC(=O)OC(C)(C)C)C(C)C | inactive |
| C[C@H]1/C=C/C=C/C=C/C=C/C=C/[C@@H](O)[C@H](C(=O)O)[C@H](O)C[C@H](O)CCC[C@H](O)C[C@H](O)C[C@H](O)[C@@H](C)C(=O)O[C@@H]1C | inactive |
| COC(=O)C1=COC(O[C@@H]2O[C@H](CO)[C@@H](O)[C@H](O)[C@H]2O)C2C(C)C(=O)CC12 (some centres undefined) | inactive |
| Cc1ccc(-c2c(-c3nn(C)c4ncnc(N5CC[C@H](N6CCCCC6)C5)c34)cnn2C)cc1 | inactive |
| CC1(C)CC=C(C#Cc2ccccc2)c2cc(/C=C/c3ccc(C(=O)O)cc3)ccc21 | 15.8 µM (active) |
| COc1cc(C[C@@]2(O)CO[C@@H](c3ccc(O[C@@H]4O[C@H](CO)[C@@H](O)[C@H](O)[C@H]4O)c(OC)c3)[C@H]2CO)ccc1O | inactive |
| C=C(C)[C@@]1(O)C[C@@]2(C)C(=CC1=O)CC[C@@H](O)[C@@H]2C | inactive |
| Cc1cc(Cn2cnc3c2CC(C(=O)O)N(C(=O)C(c2ccccc2)c2ccccc2)C3)ccc1N(C)C (centres undefined) | inactive |
| CC(=O)O[C@@H]1C[C@@H](C)[C@](O)(CCC2=CC(=O)OC2)[C@@]2(C)CCCC(C)(C)C12 (some centres undefined) | inactive |
| C[C@@H]1O[C@@H](O[C@H]2[C@@H]3C=CO[C@@H](O[C@@H]4O[C@H](CO)[C@@H](O)[C@H](O)[C@H]4O)[C@@H]3[C@@]3(CO)O[C@@H]23)[C@H](O)[C@H](O)[C@H]1OC(=O)/C=C/c1ccc(O)cc1 | inactive |
| C/C(CO)=C1/CCC23COC(C2)C(O)(C(=O)O)CCC13 (centres undefined) | inactive |
| CNc1nc(C)nc(N[C@H]2CCC[C@@H](C(=O)NCc3ccc(C#N)cc3C(F)(F)F)C2)n1 | inactive |
| O=C(/C=C/c1ccc(O)cc1)O[C@H]1[C@H](OC2CCCCC2O)O[C@H](CO)[C@@H](O)[C@@H]1O (some centres undefined) | inactive |

| SMILES | Potency |
| --- | --- |
| CC1(C)CC[C@]2(C(=O)O[C@@H]3O[C@H](CO)[C@@H](O)[C@H](O)[C@H]3O)CC[C@]3(C)C(=CCC4[C@@]5(C)C[C@H](O)[C@H](O[C@@H]6OC[C@@H](O)[C@H](O)[C@H]6O)[C@@](C)(CO)C5CC[C@]43C)C2C1 (some centres undefined) | inactive |
| O=C(/C=C/c1ccc(O)cc1)OCC1OC(O)C(OC2OC(CO)C(O)C(O)C2O)C(O)C1O (centres undefined) | inactive |
| CC1(C(=O)O)CCCC2(C)C3CCC4CC3(CCC12)CC4(O)CO (centres undefined) | inactive |
| C[C@@H]1C(=O)O[C@H]2[C@H]1CC[C@@]1(C)C(=O)C=C[C@@](C)(O)[C@H]21 | inactive |
| C=CC(C)(CC/C=C(\C)C(=O)OC)OC1OC(COC(=O)CC(C)(O)CC(=O)O)C(O)C(O)C1O (centres undefined) | inactive |
| COc1cc(O)cc(C)c1C(=O)OC1C(CO)OC(n2ccc(=O)[nH]c2=O)C1OC(C)=O (centres undefined) | inactive |
| COc1ccc(C(=O)NCc2cc(C(C)C)no2)cc1OC1CCN(C)CC1 | inactive |
| CC1=CCC2C(C)(C)CCCC2(C)C1CC12OC1C(O)C(CO)=CC2O (centres undefined) | inactive |
| COC(=O)/C=C/c1ccc(O[C@@H]2O[C@H](CO)[C@@H](O)[C@H](O)[C@H]2O)cc1 | inactive |
| C=C(COC(=O)C(C)C)C1Oc2cc(C(C)=O)ccc2C1OC(=O)C(C)C (centres undefined) | inactive |
| Cc1nc(-c2cccnc2)sc1C(=O)Nc1ccccc1-c1cn2c(CN3CCOCC3)csc2n1 | inactive |
| COc1cc(/C=C/C(=O)O)ccc1O[C@@H]1O[C@H](CO)[C@@H](O)[C@H](O)[C@H]1O[C@@H]1OC[C@](O)(CO)[C@H]1O | inactive |
| COc1cc(O)c2c(c1Cl)CC(C)OC2=O (centres undefined) | inactive |
| CCCO[C@@H]1O[C@H](CO)[C@@H](O)[C@H](O)[C@H]1O[C@@H]1OC[C@@H](O)[C@H](O)[C@H]1O | inactive |
| C=C(CCO)C(=O)OCC1OCC(OC(=O)C(=C)CCO[C@@H]2O[C@H](CO)[C@@H](O)[C@H](O)[C@H]2O)C(O)C1O (some centres undefined) | inactive |
| NC(=O)NCCCC(NC(=O)Cc1ccccc1)C(=O)O (centres undefined) | inactive |
| CC1=C2CC(=O)C(C)CC/C=C(\C)CC2(O)OC1=O (centres undefined) | inactive |
| C=C1CC[C@@]2(OC1)O[C@H]1CC3C4CC=C5C[C@@H](O[C@@H]6O[C@@H](C)[C@H](O)[C@@H](O)[C@H]6O)C[C@@H](O[C@@H]6O[C@H](C)[C@H](O)[C@H](O)[C@H]6O[C@@H]6O[C@@H](C)[C@H](O)[C@@H](O)[C@H]6O)[C@]5(C)C4CC[C@]3(C)[C@H]1[C@@H]2C (some centres undefined) | inactive |
| C/C=C/C=C/C=C/C(=O)OC1C=C2C(O)OC(=O)[C@]2(O)[C@@]2(C)CCCC(C)(C)[C@H]12 (some centres undefined) | 12.6 µM (active) |
